Compounds with a hit are over-represented: about 1.2% of the library has one in this group of screens.
RGS16-Gao HTS: regulators of human RGS16-Galphao interaction. bead-based flow cytometry RGS16-Galphao binding, fluorescence; actives lie on both sides. AID 1441. hit rate 0.38% among 220,000. binding response (% of control), % at 10 µM. O15492+P09471;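 note: Galphao activated by GDP with aluminum fluoride before binding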
Target sequence (O15492 whole entry, looked up): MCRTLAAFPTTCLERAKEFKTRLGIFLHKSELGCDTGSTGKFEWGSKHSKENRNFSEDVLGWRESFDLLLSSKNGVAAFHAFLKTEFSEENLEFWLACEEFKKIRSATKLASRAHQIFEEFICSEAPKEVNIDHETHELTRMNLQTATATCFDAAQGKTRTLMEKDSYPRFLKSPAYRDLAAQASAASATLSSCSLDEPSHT
Target sequence (P09471 whole entry, looked up): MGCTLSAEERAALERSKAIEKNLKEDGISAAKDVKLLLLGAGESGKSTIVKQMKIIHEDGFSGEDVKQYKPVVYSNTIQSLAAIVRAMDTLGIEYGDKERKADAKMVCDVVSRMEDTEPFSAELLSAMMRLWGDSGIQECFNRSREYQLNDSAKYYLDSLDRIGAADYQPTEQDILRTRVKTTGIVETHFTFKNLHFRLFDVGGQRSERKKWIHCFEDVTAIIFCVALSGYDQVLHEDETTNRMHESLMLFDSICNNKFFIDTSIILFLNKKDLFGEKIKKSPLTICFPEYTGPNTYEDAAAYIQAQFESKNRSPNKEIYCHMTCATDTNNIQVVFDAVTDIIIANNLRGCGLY
RGS4-Gao reg: human RGS4-Galphao interaction regulation; P09471; Multiplexed bead flow cytometry, RGS4-Galphao binding; actives lie on both sides; binding response (% of control), % at 10 µM; hit rate 0.33% among 220,000; in the data active = binding response below about 49% or above about 150%; inactive = in between;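 note: fluorescent Galphao activated with aluminum fluoride binding bead-coupled RGS4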
Target sequence (P09471 whole entry, looked up): as above
RGS8-Gao reg: human RGS8-Galphao interaction regulation | hit rate 0.34% among 220,000 | AID 1423 | response (percent of control binding), % at 10 µM | multiplexed bead flow cytometry, RGS8-Galphao binding; actives lie on both sides; in the data active = response below about 60% or above about 140%; inactive = in between;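 note: Galphao activated as the GDP aluminium fluoride complex binding bead-coupled RGS8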
GSH fluor: compound fluoresces at 488/530 nm on GSH beads; GSH beads flow cytometry, compound fluorescence 488/530 nm; active compounds read high; fluorescence (KMESF) at 10 µM; hit rate 0.25% among 190,000; AID 1776; in the data active = fluorescence above about 89;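 note: glutathione beads carrying GST-tagged Bcl family fusion proteins plus one bare bead set; values are compound well signal with DMSO vehicle wells as background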
Avidin fluor: compound fluoresces at 488/530 nm on avidin beads; fluorescence (KMESF) at 10 µM; hit rate 0.38% among 220,000; compound fluorescence 488/530 nm, flow cytometry; active compounds read high; in the data active = fluorescence above about 47
RGS7-Gao: human RGS7-Galphao interaction regulation | hit rate 0.35% among 220,000 | binding response (% of control), % at 10 µM | P09471 | Multiplexed bead flow cytometry, RGS7-Galphao binding; actives lie on both sides; in the data active = binding response below about 49% or above about 150%; inconclusive = no clear call, values can overlap the other calls; inactive = in between;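 note: fluorescent Galphao held in activated GDP-AlF4 state binding bead-coupled RGS7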
RGS-Gao: regulators of human RGS4-Galphao interaction. shares compounds with RGS16-Gao HTS. multiplexed bead flow cytometry, RGS–Galpha-o binding. RGS4–Galpha-o binding response, % at 10 µM. hit rate 99% among 1,600. AID 1504;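 note: fluorescently labeled Galpha-o bound to GDP with aluminium fluoride binding biotinylated RGS beads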
Biotin-avidin: biotin-avidin bead binding disruption counter-screen; shares compounds with RGS16-Gao HTS; streptavidin beads, fluorescein-biotin binding, flow cytometry; inhibition, % at 10 µM; 1,700 tested, under 10 active;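 active = inhibition above 50%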;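 note: median green fluorescence of gated singlet beads compared with DMSO control wells; 0% = DMSO wells and 100% = complete loss of bead fluorescence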
RGS8-Gao single: RGS8-Galphao interaction regulation, single point confirmation. shares compounds with RGS16-Gao HTS. bead-based flow cytometry RGS8-Galphao binding, fluorescence; actives lie on both sides. binding response (% of control), % at 10 µM. hit rate 3% among 1,700; in the data active = binding response below about 72% or above about 130%; inactive = in between;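 note: Galphao activated as GDP AlF4 complex before binding bead RGS8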
RGS7-Gao single: confirmation of regulators of human RGS7-Galphao interaction. response (percent of control binding), % at 10 µM. bead-based flow cytometry RGS7-Galphao binding; actives lie on both sides. shares compounds with RGS16-Gao HTS. hit rate 7.8% among 1,700; in the data active = response below about 75% or above about 130%; inactive = in between;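 note: fluorescent Galphao activated with GDP and aluminum fluoride binding bead-coupled RGS7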
RGS16-Gao single: RGS16-Galphao interaction regulation, single point confirmation. shares compounds with RGS16-Gao HTS. response (% of control binding), % at 10 µM. bead-based flow cytometry, RGS16-Galphao binding; actives lie on both sides. hit rate 4% among 1,700; in the data active = response below about 74% or above about 130%; inactive = in between;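 note: Galphao activated as the GDP aluminium fluoride complex binding bead-coupled RGS16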
RGS4-Gao confirm: RGS4-Galphao interaction regulation, single point confirmation | shares compounds with RGS16-Gao HTS | hit rate 4% among 1,700 | binding response (% of control), % at 10 µM | RGS4-Galphao binding, multiplexed bead flow cytometry; actives lie on both sides; in the data active = binding response below about 74% or above about 130%; inactive = in between
RGS19-Gao single: RGS19-Galphao interaction regulation, single point confirmation | response (percent of control binding), % at 10 µM | AID 1841 | shares compounds with RGS16-Gao HTS | hit rate 5% among 1,700 | bead-based flow cytometry RGS19-Galphao binding; actives lie on both sides; in the data active = response below about 50% or above about 160%; inactive = in between;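 note: 100% = no compound control and 0% = blank background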
An asterisk follows results filed as active; i = inactive; ? = inconclusive; / = no result shown; [ ] = remark or other dose. Unless noted, the rule behind the calls is not given here.

SMILES | RGS16-Gao HTS | RGS4-Gao reg | RGS8-Gao reg | GSH fluor | Avidin fluor | RGS7-Gao | Biotin-avidin | RGS8-Gao single | RGS7-Gao single | RGS16-Gao single | RGS4-Gao confirm | RGS19-Gao single | others
Cc1ccc(N2C(=O)C3CCC(C)(C2=O)C3(C)C)cc1 (stereo not drawn) | 100.4 | 98.5 | 100.0 | / | 4 | ? | / | / | / | / | / | /
CC(C)Oc1ccc(Cc2cnc(N)nc2N)cc1 | i | 136.6 | 163.2*[activator] | 40 | 8 | 132.0 | -0.3 | 103.8 | 103.1 | 102.4 | 103.6 | 100.4 | RGS-Gao=136.6*
CC(C)(C)OC(=O)N[C@@H](Cc1ccccc1)c1nnc(S(=O)(=O)Cc2ccccc2)o1 | 92.7 | 97.8 | 94.2 | 9 | 8 | 100.9 | / | / | / | / | / | /
Cn1cc(Br)c(C(=O)Nc2ncc(Br)s2)n1 | 8.7* | 15.3* | 14.2* | 8 | 0 | 11.9* | 1.3 | 102.3 | 90.4 | 97.5 | 91.6 | 99.9
O=C(c1nn2c(C(F)(F)F)cc(-c3ccco3)nc2c1Br)N1CCCc2ccccc21 | / | / | / | 15 | / | / | 2.0 | 104.8 | 107.1 | 107.4 | 108.5 | 89.9
C#CCNC(=O)C1=C[C@H](C2CCCCC2)[C@@H](CCCO)[C@H](OCC)O1 | 40.5 | 51.7 | 44.5* | 20 | 2 | 38.0* | 0.5 | 99.5 | 98.3 | 101.9 | 100.4 | 117.3 | RGS-Gao=51.7*
CC(C)c1onc(C(=O)N2CCCCC2C)c1[N+](=O)[O-] (stereo not drawn) | -44.8 | 27.7* | 30.3* | 14 | -1 | 23.3* | -1.1 | 104.3 | 101.6 | 107.2 | 101.0 | 103.0
Cc1ccc(C(=O)NC2CCc3ccccc3C2=O)cc1 (stereo not drawn) | 90.3 | 89.8 | 94.0 | 16 | 16 | 91.6 | / | / | / | / | / | /
CCOc1ccc(C(=O)Nc2nnn(CC)n2)cc1 | 92.3 | 94.1 | 97.7 | 16 | 7 | 93.2 | / | / | / | / | / | /
CCN(CC)c1ccc(NC(=O)c2ccco2)c(C)c1 | 90.3 | 99.0 | 96.3 | 19 | 8 | 99.8 | / | / | / | / | / | /
CN(C(=O)c1cc2c(s1)-c1ccccc1S(=O)(=O)C2)c1ccccc1 | 105.0 | 103.2 | 102.4 | / | 9 | ? | / | / | / | / | / | /
COc1cc(C(=O)OCC(=O)NC2CCS(=O)(=O)C2)ccc1OCc1c(C)noc1C (stereo not drawn) | 124.6 | 100.0 | 104.0 | 15 | 73* | 154.4*[activator] | 1.2 | 100.0 | 99.1 | 96.0 | 98.2 | 101.1 | RGS-Gao=100.0*
O=C(CSc1nc2ccccc2[nH]1)Nc1ccc(F)c(F)c1 | / | / | / | 44 | / | / | 0.1 | 105.2 | 98.5 | 104.2 | 105.0 | 95.3
COc1ccc(S(=O)(=O)N(C)c2c(C)n(C)n(-c3ccccc3)c2=O)cc1OC | 104.7 | 119.2 | 100.3 | 25 | 107* | 203.1*[activator] | 2.6 | 92.0 | 66.8* | 74.1* | 71.3* | 49.6* | RGS-Gao=119.2*
Cc1ccc(NC(=S)N/N=C2/CCCCc3ccccc32)cc1 | 102.5 | 105.7 | 99.2 | / | 9 | ? | / | / | / | / | / | /
Cc1cc(C)c2c(CC(=O)NC(C)C)coc2c1 | 160.2 | 141.4 | 151.3*[activator] | 16 | 20 | 142.7 | -0.1 | 102.3 | 96.5 | 101.7 | 98.9 | 85.0 | RGS-Gao=141.4*
Cc1ccc(C)c(CSc2ccc3nnc(-c4ccccn4)n3n2)c1 | 98.9 | 96.4 | 98.9 | 11 | 8 | 102.1 | / | / | / | / | / | /
CCc1nc2sc3c(O)cc(=O)[nH]c3c2cc1C | 103.4 | 97.3 | 104.4 | 10 | 3 | 103.4 | / | / | / | / | / | /
N#Cc1c2n(c(=S)n(-c3ccc(F)cc3)c1=O)CCCCC2 | 95.2 | 98.9 | 98.2 | 19 | 6 | 103.3 | / | / | / | / | / | /
COCCn1nnnc1C(C(C)C)N1CCC(Cc2ccccc2)CC1 (stereo not drawn) | 151.2 | 154.8*[activator] | 86.9 | 24 | 4 | 101.8 | -1.2 | 104.2 | 103.7 | 103.6 | 101.0 | 92.2
Cc1ccc(C(=O)COC(=O)c2cc(Cl)nc3ccccc23)cc1C | 805.5 | 129.9 | 157.6*[activator] | 55 | 5 | 117.6 | / | / | / | / | / | / | RGS-Gao=129.9*
CCOC(=O)COc1nc(-c2ccccc2)cc(-c2ccco2)c1C#N | 100.8 | 105.5 | 101.1 | / | 26 | ? | / | / | / | / | / | /
CCN1/C(=N\N)c2cccc3cccc1c23 | 96.3 | 97.6 | 95.8 | 16 | 9 | ? | / | / | / | / | / | /
O=C(NCc1cccnc1)C(=O)NCC1OCCN1S(=O)(=O)c1cc(F)ccc1F (stereo not drawn) | 200.5*[activator] | 205.9*[activator] | 115.4 | / | 75* | ? | -1.2 | 100.2 | 95.4 | 95.7 | 95.3 | 123.9
C/C(=N\Nc1cc(C)nc(NCc2ccccc2)n1)c1ccc([N+](=O)[O-])cc1 | 102.7 | 103.6 | 100.3 | / | 4 | ? | / | / | / | / | / | /
SMILES | RGS16-Gao HTS | RGS4-Gao reg | RGS8-Gao reg | GSH fluor | Avidin fluor | RGS7-Gao | Biotin-avidin | RGS8-Gao single | RGS7-Gao single | RGS16-Gao single | RGS4-Gao confirm | RGS19-Gao single | others
COc1ccc(-c2[nH]nc3c2C(c2ccccc2OC(=O)N2CCOCC2)C(C#N)=C(N)O3)cc1 (stereo not drawn) | 88.4 | 96.0 | 97.3 | 36 | 7 | 94.9 | / | / | / | / | / | /
O=C1CC(=O)CC(c2ccccc2)C1 | 110.1 | 101.6 | 100.4 | 17 | 9 | 96.1 | / | / | / | / | / | /
COc1ccc(CNCCC(c2ccc(OC(C)C)cc2)C(C)C)cc1OC (stereo not drawn) | 228.5 | 117.3 | 142.0*[activator] | 5 | 10 | 119.5 | 2.9 | 103.0 | 98.5 | 102.8 | 98.1 | 96.7 | RGS-Gao=117.3*
CC1CCCC(n2c(=S)[nH]c3ccccc3c2=O)C1C (stereo not drawn) | 100.9 | 102.8 | 103.0 | 19 | 36 | 102.8 | / | / | / | / | / | /
Cc1ccc(NS(=O)(=O)c2cccc(C(=O)OCC(=O)NCc3ccco3)c2)cc1 | 444.2 | 162.6*[activator] | 177.8*[activator] | 231* | 8 | 147.7 | -0.7 | 96.5 | 92.6 | 94.4 | 92.9 | 73.5
COCc1cc(C)nc(SCC(=O)Nc2ccc(C)c(C)c2)c1C#N | -62.9* | 100.4 | 101.8 | 57 | 2 | 98.6 | / | / | / | / | / | / | RGS-Gao=100.4*
COc1ccc(Nc2nnc(SC(C(=O)Nc3cc(C)ccc3C)c3ccccc3)s2)cc1 (stereo not drawn) | 101.6 | 101.5 | 103.7 | 16 | 12 | 104.2 | / | / | / | / | / | /

Source: PubChem (NMMLSC)
